Compound activity as filed in PubChem BioAssay.
M1 antagonist: M1 muscarinic receptor (rat) antagonism | B-score at 10 µM | CHO-M1 cells, Fluo-4 calcium, ACh EC80 antagonist mode; hits give low values | 64,000 compounds, 3.4% hits;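 active = calcium fluorescence response, raw or row-and-column corrected B-score, differing from the plate sample mean either way at a set confidence level, mostly lower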
FXIIa mix inh: blocks human factor XIIa in pooled compound mixtures | P00748 | purified FXIIa, fluorogenic substrate | AID 684 | inhibition, % at 5 µM | 62,000 compounds, 0.2% hits;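 also: 0% = enzyme without compound and 100% = no enzyme blank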
D1 allo mod: allosterically modulates the human D1 dopamine receptor | P21728 | 58,000 compounds, 5.9% hits | HEK293 D1, CRE-luciferase, dopamine EC30 potentiation; actives deviate in either direction | AID 641 | B-score at 10 µM;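 active = luminescence count or its row- and column-corrected plate score outside the 99.7% band of the plate's sample wells, on either side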
Target sequence (P21728 whole entry, looked up): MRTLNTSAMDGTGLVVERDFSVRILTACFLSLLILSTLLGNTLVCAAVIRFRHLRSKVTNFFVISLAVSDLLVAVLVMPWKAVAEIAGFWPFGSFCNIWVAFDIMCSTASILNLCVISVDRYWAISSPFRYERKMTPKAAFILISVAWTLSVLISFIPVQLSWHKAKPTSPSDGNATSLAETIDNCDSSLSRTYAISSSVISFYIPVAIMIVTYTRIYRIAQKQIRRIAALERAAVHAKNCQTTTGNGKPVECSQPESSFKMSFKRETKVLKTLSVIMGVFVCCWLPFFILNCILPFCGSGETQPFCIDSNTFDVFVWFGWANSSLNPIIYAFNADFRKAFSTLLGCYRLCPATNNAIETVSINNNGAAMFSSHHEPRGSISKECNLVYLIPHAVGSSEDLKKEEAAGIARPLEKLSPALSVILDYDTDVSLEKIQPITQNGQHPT
FXIa mix inh: blocks human factor XIa in pooled compound mixtures; P03951; purified FXIa, fluorogenic substrate; inhibition, % at 5 µM; 62,000 compounds, 0.19% hits;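 also: each value is inhibition by a whole ten-compound pool holding the compound; 0% = enzyme with no mixture and 100% = wells lacking enzyme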
M1 ag: agonists of M1 muscarinic receptor | CHO-M1 cells, Fluo-4 calcium fluorescence, agonist mode; hits give high values | B-score at 10 µM | 64,000 compounds, 3% hits;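 active = fluorescence rise, raw or as B-score row- and column-corrected plate score, outside the 99.7% band of its plate's samples, either direction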
hDAT+cocaine: modulates human dopamine transporter uptake under cocaine; LLC-PK1 hDAT cells, [14C]-dopamine uptake with cocaine IC80; actives deviate in either direction; B-score at 10 µM; 110,000 compounds, 1.3% hits; AID 449768;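 active = Z score or B-score, a plate-position-corrected score, falls beyond the plate's 99.7% confidence bounds, in either direction; inactive = both scores lie inside the 99.7% bounds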;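 also: scored against the spread of the other compound wells on the same plate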
Numbers without * were called inactive; . = no result shown. Sampled rows, rich in hits. Any-hit rate of the full collection: about 7.4%. Rule as the data show it, unless noted: active = inhibition above about 20% (passing the limit was not always enough); inactive = the rest.

SMILES	M1 antagonist	FXIIa mix inh	D1 allo mod	FXIa mix inh	M1 ag	hDAT+cocaine
CCCCc1nc(NCC2CCCO2)c(C#N)c2c1COC(C)(C)C2 (stereo not given)	-0.16	.	.	.	0.25	0.039
CCN(Cc1cc2cc(OC)ccc2[nH]c1=O)C(=O)Cc1ccc(OC)cc1	0.83	-25	1	0	-0.58	-3.2*
Cc1nc2cc(NC(=O)COc3ccc(C#N)cc3)ccc2n1-c1ccccc1	-0.92	-4	-1.1	7	0.27	-7.9*
O=C(NCc1ccc(Cl)cc1)c1ccccc1Oc1ccccc1	.	.	.	.	.	0.9
CC1(C)CC(=O)c2c(nn(-c3ccccc3)c2-c2ccncc2)C1	.	.	.	.	.	0.039
c1ccc(CN2CCC3(CC2)Nc2ccccc2CO3)cc1	-2.8*	9	-1.2	0	17*	-1.4
O=[N+]([O-])c1nn(-c2ccc3c(c2)OCCO3)n(O)c1=NCc1ccccc1Cl	.	.	.	.	.	14*
Cc1ocnc1C(=O)Nc1ccc(Cl)cc1	-0.42	10	-1.9*	3	-0.65	1.9
COc1ccccc1Cn1c(-c2ccco2)nc2nc3ccccc3nc21	0.011	7	12*	8	0.0089	-0.022
Cc1cc(C(=O)OCC(=O)NC2CCS(=O)(=O)C2)c(C)n1-c1ccccc1 (stereo not given)	-1.7	29	-1	9	0.22	0.74
CN1CCN(c2ccccc2NC(=O)c2ccc(-c3ccccc3)cc2)CC1	-0.32	2	-3	2	3	4.9*
O=C(Nc1ccccc1C(=O)N1CCOCC1)c1noc2c1CCCC2	0.75	-3	0.21	7	0.1	3*
Cc1cc(C2C(C#N)=C(N)Oc3n[nH]c(C)c32)c(C)s1 (stereo not given)	.	.	.	.	.	-0.9
CC(=O)c1c(C)nn(CC(O)COc2ccc3c(c2)CCC3)c1C (stereo not given)	-0.23	6	-1	7	0.0048	15*
Cc1noc(C)c1C(=O)N1CCc2ccccc21	-0.043	5	0.074	8	0.24	-0.51
CCN1C(=O)C(Cc2nc3ccccc3c(=O)n2C)c2ccccc21 (stereo not given)	0.013	6	0.32	-2	-0.18	0.11
c1ccc(-n2ncc3c(NCc4cccnc4)ncnc32)cc1	0.074	0	.	6	0.19	2.6*
COc1ccc(OC(=O)c2cc(S(=O)(=O)N3CCCC3)ccc2Cl)cc1	.	.	.	.	.	-2.3*
CCc1cc2c(=O)n(-c3ccccc3)c(=S)[nH]c2s1	.	.	.	.	.	-0.89
Cc1cc(-c2ccco2)n2c(nc3ccccc32)c1C#N	0.41	-16	.	4	-0.0015	.
COc1ccc(OCC(=O)Nc2ccccc2O)cc1	.	.	.	.	.	-1.4
CCOC(=O)c1sc2nc(-c3ccco3)c3c(c2c1N)CC(C)(C)OC3	0.08	11	4*	2	-1.4	1.2
O=C(C1CCC(CNc2c(N3CCCCC3)c(=O)c2=O)CC1)N1CCN(c2ccccn2)CC1 (stereo not given)	-0.12	-9	.	6	0.061	.
CCCc1cc(NCCCN2CCOCC2)n2c(nc3ccccc32)c1C#N	.	.	.	.	.	-0.33
O=C(O)CCC(=O)OC1CC2CCC1C2 (stereo not given)	0.25	7	0.0017	3	-0.11	0.19
SMILES	M1 antagonist	FXIIa mix inh	D1 allo mod	FXIa mix inh	M1 ag	hDAT+cocaine
CC1CC(NC(=O)c2cnc3n(c2=O)CCS3)CC(C)(C)C1 (stereo not given)	1.3	3	0.77	4	-0.027	-2.6*
COC(=O)c1nc(NC(=O)c2ccccc2Cl)n[nH]1	.	.	.	.	.	-0.73
Cc1ccc(S(=O)(=O)N2CCN(C(=O)CN3CCOCC3)C2)cc1	-0.19	-17	.	4	-0.59	-0.65
COCCCn1c(SCc2ccccc2)nc2cc(OC)c(OC)cc2c1=N	.	.	.	.	.	8.2*
Cc1oc(-c2ccc3c(c2)OCCO3)cc1C(=O)O	0.23	6	-6.2*	4	-1.5	0.63
Cc1c(NC(=O)/C(=C\c2ccccc2)NC(=O)c2ccccc2)c(=O)n(-c2ccccc2)n1C	.	.	.	.	.	-8.8*
Cc1cc2ccccc2n2c(SCC(=O)N3CCc4ccccc4C3)nnc12	.	.	.	.	.	0.044
CC1Cc2ccccc2N1C(=O)CSc1nc2c(c(=O)n(C)c(=O)n2C)n1Cc1ccc(F)cc1 (stereo not given)	.	.	.	.	.	-6.9*
O=C(CCn1c(=S)[nH]c2cc3c(cc2c1=O)OCO3)N1CCN(c2ccccn2)CC1	-0.58	12	0.029	0	0.59	.
COc1cccc(C2CC(c3cccc(C)c3)n3ncnc3N2)c1 (stereo not given)	0.5	12	0.35	3	0.28	0.23
O=C(NCc1ccccn1)C1CC(c2ccc(Cl)c(Cl)c2)=NO1 (stereo not given)	.	.	.	.	.	-0.52
CCC1Sc2ccccc2N(CC(=O)NCc2ccc3c(c2)OCO3)C1=O (stereo not given)	-1.2	-20	-2.6*	2	3.6	0.36
CC(C)(C)NC(=O)C1CCCN(S(=O)(=O)c2cccc3cccnc23)C1 (stereo not given)	1.5	11	0.33	3	-0.45	-0.15
COc1cccc(C(c2sc3nc(C)nn3c2O)N2CCN(c3ccccc3F)CC2)c1 (stereo not given)	-0.65	7	-0.62	1	0.62	2.7*
COc1ccccc1S(=O)(=O)Cc1ccc(C(=O)N2CCN(c3ccc(C)cc3)C(C)C2)o1 (stereo not given)	-1.8	-21	-2.8*	-2	3.3	1.6
CCOC(=O)c1ccc(NC(=O)CCc2c(C)nc3ncnn3c2C)cc1	0.056	0	1.5	4	-0.75	1.5
COc1cccc(-n2cnnn2)c1	.	.	.	.	.	-0.18
c1ccc(-c2cn3c4c(sc3n2)CCCC4)cc1	0.1	31	-9.9*	0	-0.11	0.72
COC(=O)C1=C2SC(C)C(=O)N2C(N)=C(C#N)C1c1cc(OC)c(OC)c(OC)c1 (stereo not given)	0.5	-18	0.64	6	0.063	-0.025
c1cnc(N2CCN(c3ncnc4c3oc3ccccc34)CC2)nc1	-1.5	-17	4.4	7	3.2*	.
c1ccc(/N=C2\N=C(Nc3ccccn3)c3ccccc32)nc1	.	-14	14*	0	.	.
O=C(C1=C[C@H](c2csc3ccccc23)C[C@H](OCCCCO)O1)N1CCN(Cc2ccc3c(c2)OCO3)CC1	.	.	.	.	.	2.6*
COc1ccccc1NC(=O)C(C/C=C(/C)Cl)C(C)=O (stereo not given)	.	.	.	.	.	-0.056
COc1ccc(-c2nnc(SCC(=O)c3[nH]c(C)c(C(C)=O)c3C)o2)cc1	-1.1	-14	-1.7	-6	-1	-0.87
Cc1nc2ncnn2c(N2CCN(C(c3ccccc3)c3ccccc3)CC2)c1C	-0.12	7	1.2	1	2.6	3.2*
CCCCn1c(SCC(=O)N2CCCc3ccccc32)nc2c1c(=O)n(C)c(=O)n2C	-0.034	-4	0.39	6	9.7*	0.98
COC(=O)c1ccccc1S(=O)(=O)N(Cc1ccco1)Cc1cc2cc(OC)ccc2[nH]c1=O	-0.19	7	-0.014	-1	7.7*	-0.37
COc1ccc(Oc2ncnc3c2oc2ccc(Br)cc23)cc1	.	3	0.76	4	.	-7.4*
O=S(=O)(c1ccc2ccccc2c1)N1CCN(C2CCN(Cc3ccccc3)CC2)CC1	.	.	.	.	.	0.53
